Experiment [1] deals with Cytochrome P450 1A2 (Homo sapiens) (UniProt P05177). Put plainly: Cytochrome P450 Family 1 Subfamily A Member 2 (CYP1A2) small molecule antagonists: luciferase reporter qHTS assay (AID 1671199). In short, it runs like this: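 Quantitative high-throughput format using the P450-Glo CYP1A2 system. Reaction initiated by NADPH regeneration solution, 1 h at room temperature, then stopped with detection reagent; luminescence measured 20 min later.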
On the technique in general: Reporter assays use an easily measured gene product as a stand-in for the process of interest.

Experiment [2] deals with Voltage-gated inwardly rectifying potassium channel KCNH2 (Homo sapiens) (UniProt Q12809). Put plainly: Human Ether-a-go-go-Related Gene (hERG) channel small molecule antagonists: fluorescence cell-based qHTS assay (AID 1671200). In outline:
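Read-out: thallium influx as a surrogate for potassium, tracked as fluorescence (480 nm ex/540 nm em) every second for 2 min after Stimulus Buffer addition in dye-loaded hERG-U2OS cells.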
(Block of hERG is tested as a sign of cardiac risk.)

Experiment [3] addresses Cytochrome P450 3A4 (Homo sapiens) (UniProt P08684). Put plainly: Cytochrome P450 Family 3 Subfamily A Member 4 (CYP3A4) small molecule antagonists: luciferase reporter qHTS assay (AID 1671201). In short, it runs like this:
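Luminescent readout (RLU) proportional to CYP3A4 activity, from luciferin generated off a proluciferin substrate. Enzyme–substrate mix plus compound 10 min at room temp, NADPH regeneration 1 h, detection reagent 20 min.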

The structures appear in SMILES notation. Where “and” joins values, the source holds several entries; their conditions need not be identical. Equal values may be shown once. Inconclusive results are not listed. More than one record can exist for a structure, and the calls need not agree. Calls of active or inactive are those of the source. The call rests on the fitted dose curve; in most records, active means well fitted curve in the direction sought with a large enough effect in the repeat runs; inconclusive means weak or mixed curves; inactive means no such curve, though single readings can be large; an effect the other way counts as inactive or inconclusive.
Further: nearly all actives have a fitted effect of over 50% in size.
Potency means the concentration at half of the fitted maximal effect.

Chain of Cytochrome P450 3A4 (Homo sapiens) (P08684 whole entry, looked up): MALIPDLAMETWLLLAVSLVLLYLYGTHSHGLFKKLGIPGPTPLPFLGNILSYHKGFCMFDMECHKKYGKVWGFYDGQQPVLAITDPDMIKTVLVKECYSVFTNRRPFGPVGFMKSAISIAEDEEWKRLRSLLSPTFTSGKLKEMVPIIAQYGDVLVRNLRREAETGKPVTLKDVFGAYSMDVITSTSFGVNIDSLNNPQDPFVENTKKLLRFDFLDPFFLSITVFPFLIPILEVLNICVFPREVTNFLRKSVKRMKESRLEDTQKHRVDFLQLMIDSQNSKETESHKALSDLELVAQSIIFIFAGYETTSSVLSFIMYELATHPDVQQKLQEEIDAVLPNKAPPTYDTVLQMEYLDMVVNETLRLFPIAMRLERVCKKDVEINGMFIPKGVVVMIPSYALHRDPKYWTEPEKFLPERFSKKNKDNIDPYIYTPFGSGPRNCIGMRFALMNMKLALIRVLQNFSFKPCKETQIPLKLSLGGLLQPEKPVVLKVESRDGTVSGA
Chain of Voltage-gated inwardly rectifying potassium channel KCNH2 (Homo sapiens) (Q12809 whole entry, looked up): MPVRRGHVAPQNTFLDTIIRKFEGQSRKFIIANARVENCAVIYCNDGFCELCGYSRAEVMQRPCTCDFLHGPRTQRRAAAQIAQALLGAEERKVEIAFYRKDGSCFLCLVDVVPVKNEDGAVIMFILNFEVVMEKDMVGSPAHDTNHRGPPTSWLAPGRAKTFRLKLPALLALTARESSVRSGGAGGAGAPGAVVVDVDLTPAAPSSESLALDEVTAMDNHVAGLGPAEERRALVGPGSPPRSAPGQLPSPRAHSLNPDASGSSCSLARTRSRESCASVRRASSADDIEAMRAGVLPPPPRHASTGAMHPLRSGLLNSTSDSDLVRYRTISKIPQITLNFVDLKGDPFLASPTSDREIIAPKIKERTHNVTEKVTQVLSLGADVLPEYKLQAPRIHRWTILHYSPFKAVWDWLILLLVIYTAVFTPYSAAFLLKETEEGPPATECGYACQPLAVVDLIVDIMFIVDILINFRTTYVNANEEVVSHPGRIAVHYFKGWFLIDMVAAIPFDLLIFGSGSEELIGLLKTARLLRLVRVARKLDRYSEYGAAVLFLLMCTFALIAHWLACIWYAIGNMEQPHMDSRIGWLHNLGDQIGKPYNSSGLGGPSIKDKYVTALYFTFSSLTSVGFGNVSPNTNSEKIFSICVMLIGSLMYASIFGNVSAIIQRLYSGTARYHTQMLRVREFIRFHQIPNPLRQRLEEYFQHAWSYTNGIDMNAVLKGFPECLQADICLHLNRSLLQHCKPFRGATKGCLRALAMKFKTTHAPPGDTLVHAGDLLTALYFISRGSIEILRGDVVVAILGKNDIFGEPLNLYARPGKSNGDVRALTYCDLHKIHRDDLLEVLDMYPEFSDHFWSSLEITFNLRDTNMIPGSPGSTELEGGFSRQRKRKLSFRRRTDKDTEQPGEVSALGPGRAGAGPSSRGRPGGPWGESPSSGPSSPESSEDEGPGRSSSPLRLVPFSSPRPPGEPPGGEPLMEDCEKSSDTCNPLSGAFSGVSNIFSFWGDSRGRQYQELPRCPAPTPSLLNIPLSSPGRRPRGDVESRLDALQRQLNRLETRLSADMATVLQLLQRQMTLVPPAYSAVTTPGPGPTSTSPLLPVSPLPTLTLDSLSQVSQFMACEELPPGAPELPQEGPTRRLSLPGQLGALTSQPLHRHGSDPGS
Chain of Cytochrome P450 1A2 (Homo sapiens) (P05177 whole entry, looked up): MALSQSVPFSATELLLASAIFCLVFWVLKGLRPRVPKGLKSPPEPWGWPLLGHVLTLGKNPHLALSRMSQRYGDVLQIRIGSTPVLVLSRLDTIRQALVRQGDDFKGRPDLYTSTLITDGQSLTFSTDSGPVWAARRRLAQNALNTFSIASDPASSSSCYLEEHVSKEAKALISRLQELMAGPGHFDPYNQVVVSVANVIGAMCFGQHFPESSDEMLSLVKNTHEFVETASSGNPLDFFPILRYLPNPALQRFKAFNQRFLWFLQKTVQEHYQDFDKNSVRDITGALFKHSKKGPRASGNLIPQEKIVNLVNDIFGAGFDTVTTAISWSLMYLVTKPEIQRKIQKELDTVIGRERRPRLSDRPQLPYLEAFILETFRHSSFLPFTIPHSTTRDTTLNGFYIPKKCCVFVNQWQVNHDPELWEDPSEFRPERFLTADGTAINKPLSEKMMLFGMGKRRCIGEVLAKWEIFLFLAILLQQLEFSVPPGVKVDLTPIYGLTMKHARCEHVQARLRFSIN

For the molecule `CCCCCCCCCCCCCO`, in experiment [1], the Potency entry is “inactive and 26.1 µM (active)”. In addition, the Potency result in experiment [2] and in experiment [3] was “inactive” throughout.
With `C=C[C@@]1(C)CC(=O)[C@]2(O)[C@@]3(C)[C@@H](O)CCC(C)(C)[C@@H]3[C@H](O)[C@H](OC(C)=O)[C@@]2(C)O1`, the Potency entry in experiment [1] is “inactive”.
Regarding `[O-]/[N+](=N\O)c1ccccc1`, in experiment [1], the Potency is 22.2 µM (active) and 25.2 µM (active). Further, the Potency result in experiment [2] and in experiment [3] was “inactive” each time.
Regarding `c1ccc2c(c1)[nH]c1ccccc12`, the Potency in experiment [1] was 2.21 µM (active) and 2.24 µM (active). For the same molecule, the Potency result in experiment [2] and in experiment [3] was “inactive” throughout.
As to `COC(=O)CC(=O)OC`, the Potency entry in experiment [1] and in experiment [2] was “inactive” each time. Also, in experiment [3], the Potency entry was “inactive and 63.3 µM (active)”.
`CC[C@]12CCCN3CCc4c(n(c5ccccc45)[C@@](O)(C(=O)OC)C1)[C@@H]32`: the Potency entry in experiment [1] is “inactive”. Besides, in experiment [2], the Potency was 692 nM (active) and 1.69 µM (active).
Take `NC[C@H](O)c1ccc(O)c(O)c1`: the Potency result in experiment [1], in experiment [2] and in experiment [3] was “inactive” in each case.
With `COc1ccc(-c2coc3cc(O)cc(O)c3c2=O)cc1`, the Potency in experiment [1] is 32 µM (active) and 35.6 µM (active); in experiment [3] it was 20.2 µM (active) and 35.6 µM (active). In addition, the Potency entry in experiment [2] is “inactive”.
For the molecule `CC1(C)O[C@@H]2C[C@H]3[C@@H]4C[C@H](F)C5=CC(=O)C=C[C@]5(C)[C@@]4(F)[C@@H](O)C[C@]3(C)[C@]2(C(=O)CO)O1`, the Potency entry in experiment [1] and in experiment [2] was “inactive” each time. The Potency in experiment [3] is 20 µM (active) and 3.89 µM (active).
Turning to `c1ccc2cc3ccccc3cc2c1`, in experiment [1], the Potency is 653 nM (active) and 502 nM (active). Also, the Potency entry in experiment [2] and in experiment [3] was “inactive” each time.
In the case of `C=C[Si](OCCOC)(OCCOC)OCCOC`, the Potency result in experiment [1] and in experiment [2] was “inactive” each time. The Potency in experiment [3] is 20.1 µM (active) and 31.7 µM (active).
Regarding `CCCCCCCCCCCCO`, the Potency entry in experiment [1] is “inactive and 27.9 µM (active)”. The Potency entry in experiment [2] and in experiment [3] was “inactive” throughout.
`CC(C)=CCO`: the Potency entry in experiment [1], in experiment [2] and in experiment [3] was “inactive” throughout.
Take `CC(=O)O[C@]1(C(C)=O)CC[C@H]2[C@@H]3C=C(Cl)C4=CC(=O)CC[C@]4(C)[C@H]3CC[C@@]21C`: the Potency entry in experiment [1], in experiment [2] and in experiment [3] was “inactive” each time.
On to `NCCN`, for which the Potency result in experiment [1] and in experiment [2] was “inactive” in each case. Also, the Potency in experiment [3] was 81.2 µM (active) and inactive.
As to `CCc1cccc2c3c([nH]c12)C(CC)(CC(=O)O)OCC3` (configuration not stated), the Potency result in experiment [1], in experiment [2] and in experiment [3] was “inactive” throughout.
For the molecule `c1ccc2c(c1)ccc1cc3c(ccc4ccccc43)cc12`, the Potency in experiment [1] was 24.9 µM (active). The Potency result in experiment [2] and in experiment [3] was “inactive” in each case.
On to `c1ccc2c(c1)ccc1ncccc12`, for which the Potency in experiment [1] was 4.45 µM (active) and 7.1 µM (active); in experiment [3], 62.8 µM (active). Also, in experiment [2], the Potency result is “inactive”.
With `CC1(C)OC(=O)NC1=O`, the Potency result in experiment [1] and in experiment [2] was “inactive” each time.
In the case of `CC1(C)NC(=O)N(c2ccc([N+](=O)[O-])c(C(F)(F)F)c2)C1=O`, the Potency in experiment [1] is 11.2 µM (active) and 12.3 µM (active).
As to `COc1cc([C@H]2Oc3cc([C@H]4Oc5cc(O)cc(O)c5C(=O)[C@@H]4O)ccc3O[C@@H]2CO)ccc1O`, the Potency in experiment [1] is 35.5 µM (active) and inactive.
Take `C=CCOC(=O)C(=C)C`: the Potency result in experiment [1], in experiment [2] and in experiment [3] was “inactive” in each case.
With `Nc1ccc2c(c1)C(=O)c1ccccc1C2=O`, the Potency was 220 nM (active) and 252 nM (active) in experiment [1]; 1.24 µM (active) and 1.78 µM (active) in experiment [3]. The Potency result in experiment [2] is “inactive”.
Take `CC(=O)[C@@]1(O)CC[C@H]2[C@@H]3C[C@H](C)C4=CC(=O)C=C[C@]4(C)[C@@]3(F)[C@@H](O)C[C@@]21C`: the Potency entry in experiment [1] and in experiment [2] was “inactive” each time.
On to `CC(=O)OC(C)C`, for which the Potency entry in experiment [1], in experiment [2] and in experiment [3] was “inactive” in each case.
As to `CCCCCCC(C)O` (configuration not stated), the Potency entry in experiment [1], in experiment [2] and in experiment [3] was “inactive” throughout.
As to `CCC(=O)O[C@H]1[C@H](O[C@@H]2[C@@H](C)[C@H](O[C@H]3C[C@@](C)(OC)[C@@H](O)[C@H](C)O3)[C@@H](C)C(=O)O[C@H](CC)[C@@](C)(O)[C@H](O)[C@@H](C)C(=O)[C@H](C)C[C@@]2(C)O)O[C@H](C)C[C@@H]1N(C)C`, the Potency entry in experiment [1] and in experiment [2] was “inactive” throughout. For the same molecule, the Potency in experiment [3] is 265 nM (active) and 2.75 µM (active).
Consider `CC1=CC(C)(C)Nc2ccccc21`, for which the Potency result in experiment [1] and in experiment [2] was “inactive” in each case. Further, the Potency in experiment [3] is 2.75 µM (active).
Turning to `Cc1ccc(N)c([N+](=O)[O-])c1`, the Potency in experiment [1] was 15.7 µM (active) and 14.2 µM (active). In addition, the Potency entry in experiment [2] and in experiment [3] was “inactive” each time.
Regarding `CC(=O)Oc1ccc(C(c2ccc(OC(C)=O)cc2)c2ccccn2)cc1`, the Potency entry in experiment [1], in experiment [2] and in experiment [3] was “inactive” throughout.
`CCCN1C=CN(C)C1`: the Potency result in experiment [1], in experiment [2] and in experiment [3] was “inactive” throughout.
On to `Clc1ccc(Sc2cc(Cl)c(Cl)cc2Cl)cc1`, for which, in experiment [1], the Potency is 11 µM (active) and 3.99 µM (active). Further, the Potency result in experiment [2] and in experiment [3] was “inactive” each time.

Source of the values: PubChem BioAssay (Tox21).
